Reference: PubChem BioAssay AID1159580 (chemical genetic matrix, 2015)
The whole screen tested about 5,500 compounds, of which about 2,000 (36%) were called active. About 18% were inconclusive and are not listed. Cut-off read from the data, not from the text of the source: active = normalized growth mostly below about 0.91 (no sharp cut-off); inconclusive = no clear call, values can overlap the other calls; inactive = mostly above about 0.92. The list shows a part of the results.

Assay: chemical genetic growth profiling, strain panel (AID 1159580);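 note: tested at 20 µM; growth read once vehicle control cultures reached saturation at 30 °C; 1 = growth at the plate median or of vehicle wells; lower values mean less growth of the strain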
Conditions: S. cerevisiae deletion strains, growth OD

Measured: normalized growth

CC(=O)NCCc1ccc(O)c(-c2c(O)c(O)c3c(c2O)C(=O)c2c(cc(O)c(C(=O)O)c2C(=O)O)C3=O)c1
inactive: locus YHR030C, strain SLT2, hits give low values 1 | locus YHR079C, strain IRE1, hits give low values 1.01 | locus YJL095W, strain BCK1, hits give low values 0.992 | locus YJR066W, strain TOR1, hits give low values 0.931 | locus YLR113W, strain HOG1, hits give low values 1.01 | locus YNL183C, strain NPR1, hits give low values 0.924 | locus YOR231W, strain MKK1, hits give low values 1.03 | locus YPL256C, strain CLN2, hits give low values 1.04

N#CC(=C(\N)Sc1ccccc1N)/C(C#N)=C(/N)Sc1ccccc1N
inactive: locus YAL013W, strain DEP1, hits give low values 0.988 | locus YAL040C, strain CLN3, hits give low values 0.974 | locus YCL061C, strain MRC1 (second series), hits give low values 1.01 | locus YDR150W, strain NUM1, hits give low values 1.01 | locus YDR363W, strain ESC2, hits give low values 1 | locus YER002W, strain NOP16, hits give low values 1 | locus YGR078C, strain PAC10, hits give low values 0.99 | locus YJR075W, strain HOC1, hits give low values 0.97 | locus YMR263W, strain SAP30, hits give low values 1 | locus YMR307W, strain GAS1, hits give low values 0.995 | locus YNL153C, strain GIM3, hits give low values 0.923 | locus YNL175C, strain NOP13, hits give low values 0.981 | locus YNL197C, strain WHI3, hits give low values 0.971 | locus YNL224C, strain SQS1, hits give low values 0.973 | locus YNL322C, strain KRE1, hits give low values 0.988 | locus YPL241C, strain CIN2, hits give low values 1.01
active: locus YOR083W, strain WHI5 (second series), hits give low values 0.763
